In assay [1] the target is Progesterone receptor (Homo sapiens) (UniProt P06401). In words: qHTS assay to identify small molecule agonists of the progesterone receptor (PR) signaling pathway (AID 1346784; calls by dose curve; further: nearly all actives have a fitted effect of over 30% in size). In short, it runs like this:
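PR-UAS-bla HEK 293T cells (beta-lactamase reporter under UAS) in 2% charcoal-stripped FBS, dosed with 23 nL compound after 6 hr, incubated 16hr at 37C. LiveBLAzer B/G FRET substrate added, fluorescence read after 2 hours.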

The target is the same in assay [2]. The experiment in a line: qHTS assay to identify small molecule antagonists of the progesterone receptor (PR) signaling pathway (AID 1346795; active means well fitted inhibition curve with a large enough effect in the signal ratio in the repeat runs, not every such curve was filed as active; the % refers to the signal ratio). In short, it runs like this: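 PR-UAS-bla HEK293T cells with beta-lactamase reporter under UAS control, in 2% charcoal-stripped FBS, treated with compounds plus 1 nM promegestone (R5020, final) for 16 hr at 37C. Read-out: FRET beta-lactamase substrate fluorescence after 2 hr at room temperature.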

A short description of assay [3]: qHTS assay to identify small molecule antagonists of the progesterone receptor (PR) signaling pathway - cell viability counter screen (AID 1346798). Further: series mostly up to about 92 µM; nearly all actives have a fitted effect of over 50% in size. The essentials:
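PR-UAS-bla HEK293T cells, 3,000/well in 2% charcoal-stripped FBS medium, dosed with compounds plus R5020 agonist and incubated 16 h at 37C. Viability then measured in the same wells by CellTiter-Glo luminescence after 30 min at RT.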

Assay [4] can be described thus: qHTS assay to identify small molecule agonists of the progesterone receptor (PR) signaling pathway - cell viability counter screen (AID 1346799; calls by dose curve; further: nearly all actives have a fitted effect of over 45% in size). In short, it runs like this:
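Counter screen in the PR-UAS-bla HEK293T wells (2% charcoal-stripped FBS, 16 h compound exposure at 37 C) after the bla read. CellTiter-Glo added, 30 min at room temperature, luminescence read as cell viability.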

A short description of assay [5]: qHTS assay to identify small molecule antagonists of the TGF-beta/Smad signaling pathway - cell viability counter screen (AID 1346824). Further: nearly all actives have a fitted effect of over 50% in size. In short, it runs like this:
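SBE-bla HEK 293T cells were plated overnight at 37 C, then given compounds in DMSO plus TGF-beta1 (added as 0.25 ng/mL solution) for 5 hr. After the bla read, CellTiter-Glo was added to the same wells and luminescence read after 30 min at room temperature.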

Assay [6] is described as follows: qHTS assay to identify small molecule agonists of the TGF-beta/Smad signaling pathway - cell viability counter screen (AID 1346829). Further: top concentration of the series differs between compounds; nearly all actives have a fitted effect of over 45% in size. The essentials: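 HEK 293T SBE-bla line, 5 hr compound exposure at 37 C, multiplexed CellTiter-Glo viability read by luminescence.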
A short description of assay [7]: qHTS assay to identify small molecule agonists of the TGF-beta/Smad signaling pathway (AID 1346859; active means well fitted activation curve with a large enough effect in the signal ratio in the repeat runs, not every such curve was filed as active; the % refers to the signal ratio; further: series mostly up to about 77 µM). In short, it runs like this:
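SBE-bla HEK293T cells plated overnight, then compound exposure for 5 h at 37 C. Beta-lactamase reporter read with LiveBLAzer B/G FRET substrate after 2 h at room temperature, fluorescence at 405 nm excitation, 460/530 nm emission.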

Assay [8] deals with Thyrotropin-releasing hormone receptor (Homo sapiens) (UniProt P34981). In words: qHTS assay to identify small molecule antagonists of the thyrotropin-releasing hormone receptor (TRHR) signaling pathway (AID 1346877; active means well fitted inhibition curve with a large enough effect in the repeat runs, not every such curve was filed as active; further: series mostly up to about 51 µM). The essentials: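 Kinetic fluorescence (3 min, 1 s resolution) following stimulation with TRH at 1 nM final; HEK293 cells bearing human TRHR; 5 min compound preincubation at RT; concentration-response over 15 points, triplicates.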

For assay [9] the target is unchanged. The experiment in a line: qHTS assay to identify small molecule agonists of the thyrotropin-releasing hormone receptor (TRHR) signaling pathway (AID 1346891; calls by dose curve; further: series mostly up to about 58 µM). In short, it runs like this: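 HEK293 cells expressing TRHR plated 18 h at 37 C/5% CO2, calcium dye-loaded 2 h at 37 C, then compound added (agonist mode); kinetic calcium fluorescence read 3 min at 1 s intervals; 15 concentrations in triplicate.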

A short description of assay [10]: Caspase-3/7 induction in HepG2 cells by small molecules, qHTS assay (AID 1346978). Further: nearly all actives have a fitted effect of over 15% in size. In short, it runs like this:
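Wild-type HepG2 cells (2,000/well) were settled 5 h at 37 C, 5% CO2, then exposed to compounds in DMSO for 17 h. Caspase-3/7 activity was read by luminescence 30 min after adding Caspase-Glo 3/7 reagent at room temperature.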

A short description of assay [11]: Caspase-3/7 induction in CHO-K1 cells by small molecules, qHTS cell viability counter screen (AID 1346979). Further: nearly all actives have a fitted effect of over 35% in size. In short, it runs like this:
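Wild-type CHO-K1 cells (1,500/well) treated with compound after 5 h plating; after 16 h at 37C, viability read as CellTiter-Fluor fluorescence following 1 h reagent incubation, in the same wells as the caspase read.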

Assay [12] can be described thus: Caspase-3/7 induction in CHO-K1 cells by small molecules, qHTS assay (AID 1346980). Further: nearly all actives have a fitted effect of over 15% in size. In short, it runs like this:
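Wild-type cells were seeded at 1,500 per well and settled 5 hr at 37 C, 5% CO2, then exposed to DMSO-dissolved compounds for 17 hr. Caspase-Glo 3/7 reagent was added, and luminescence was read after 30min at room temperature.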

Assay [13] in a line: Caspase-3/7 induction in HepG2 cells by small molecules, qHTS cell viability counter screen (AID 1346981). Further: series mostly up to about 92 µM; nearly all actives have a fitted effect of over 30% in size. In short, it runs like this:
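In this quantitative HTS counter screen, compounds delivered in DMSO were left on unmodified HepG2 cells for 16 hr at 37 C. Viability was then determined fluorometrically with CellTiter-Fluor, in parallel with caspase-3/7 induction in the same wells.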

In assay [14] the target is Nuclear receptor subfamily 1 group I member 2 (Homo sapiens) (UniProt O75469). In words: Human pregnane X receptor (PXR) small molecule agonists, qHTS assay (AID 1346982). Further: nearly all actives have a fitted effect of over 35% in size. In short, it runs like this: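 Reporter HepG2 cells expressing PXR-Luc are cultured in charcoal-stripped FBS (5%), treated with compounds for 24 hr at 37 C, and assayed by ONE-Glo luminescence after 30 min at room temperature.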

For assay [15], the target named is Cytochrome P450 2D6 (Homo sapiens) (UniProt P10635). The experiment in a line: Cytochrome P450 Family 2 Subfamily D Member 6 (CYP2D6) small molecule antagonists: luciferase reporter qHTS assay (AID 1671196). Further: nearly all actives have a fitted effect of over 50% in size. Further: potency means the concentration at half of the fitted maximal effect. The essentials: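 Test chemicals meet CYP2D6 plus proluciferin substrate (10 min, RT); NADPH regenerating solution then drives turnover for 1 h. Detection reagent halts the reaction; luminescence measured after 20 min.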

In assay [16] the target is Cytochrome P450 2C19 (Homo sapiens) (UniProt P33261). The experiment in a line: Cytochrome P450 Family 2 Subfamily C Member 19 (CYP2C19) small molecule antagonists: luciferase reporter qHTS assay (AID 1671197). Further: nearly all actives have a fitted effect of over 65% in size. Further: potency means the concentration at half of the fitted maximal effect. The essentials: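 First, compounds are pinned into enzyme-substrate mix and held 10 min at room temperature. Second, NADPH regeneration solution is added and plates incubate 1 h at 37C. Third, detection reagent is added and luminescence read after 20 min.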

Assay [17] is described as follows: Human pregnane X receptor (PXR) small molecule agonists, qHTS cell viability counter screen (AID 1346977). Further: nearly all actives have a fitted effect of over 50% in size. In short, it runs like this:
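PXR-Luc HepG2 cells (2,000/well, 5% charcoal-stripped FBS) preincubated 5 hr, then exposed to compounds 24 hr at 37 C. Viability read in the same wells by CellTiter-Fluor fluorescence, reagent added at 23 hr, 1 hr incubation.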

The target in assay [18] is Nuclear receptor subfamily 1 group I member 2 (Rattus norvegicus) (UniProt Q9R1A7). The experiment in a line: Rat pregnane X receptor (rPXR) activation by small molecules, qHTS assay (AID 1346983). Further: nearly all actives have a fitted effect of over 20% in size. The conditions noted are these: rPXR luciferase reporter cells, One-Glo luminescence, 24 h; hits give high values. In short, it runs like this:
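Cell-based rPXR luciferase reporter assay, 2,000 cells per well, rested 5hr at 37 C before compound addition in DMSO, then 24 hr at 37 C. One-Glo reagent was added and luminescence read after 30 min at room temperature.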

In assay [19] the target is Nuclear receptor subfamily 1 group I member 2 (Homo sapiens) (UniProt O75469). In words: CYP3A4 induction through human pregnane X receptor (PXR) by small molecules, qHTS assay (AID 1346984). Further: nearly all actives have a fitted effect of over 40% in size. In short, it runs like this: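 Induction measured in HepG2-based DPX-2 cells co-expressing human PXR and a CYP3A4 promoter-driven luciferase. After a 24-hour compound exposure, cells received CYP3A4 luciferin substrate at 3uM final for 3 hours, and light output was then recorded.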

Assay [20] has the same target. In words: Human pregnane X receptor (PXR) activation by small molecules, qHTS assay (AID 1346985). Further: nearly all actives have a fitted effect of over 40% in size. In short, it runs like this: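 DPX-2 cells (HepG2 co-transfected with a PXR response element and a CYP3A4-promoter luciferase construct) were seeded at 2,000 per well, rested 5 hr at 37C, then exposed to DMSO-dissolved compounds for 24 hr. Activation was read as luciferase luminescence.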

A number with no mark means an inactive call. Records with an inconclusive call do not appear. The source made the active and inactive calls. Unless noted, the call rests on the fitted dose curve; in most records, active means well fitted curve in the direction sought with a large enough effect in the repeat runs; inconclusive means weak or mixed curves; inactive means no such curve, though single readings can be large; an effect the other way counts as inactive or inconclusive.
On the % scale 0 is the no-effect control and ±100 the full control effect.

Cytochrome P450 2D6 (Homo sapiens), sequence (P10635 whole entry, looked up): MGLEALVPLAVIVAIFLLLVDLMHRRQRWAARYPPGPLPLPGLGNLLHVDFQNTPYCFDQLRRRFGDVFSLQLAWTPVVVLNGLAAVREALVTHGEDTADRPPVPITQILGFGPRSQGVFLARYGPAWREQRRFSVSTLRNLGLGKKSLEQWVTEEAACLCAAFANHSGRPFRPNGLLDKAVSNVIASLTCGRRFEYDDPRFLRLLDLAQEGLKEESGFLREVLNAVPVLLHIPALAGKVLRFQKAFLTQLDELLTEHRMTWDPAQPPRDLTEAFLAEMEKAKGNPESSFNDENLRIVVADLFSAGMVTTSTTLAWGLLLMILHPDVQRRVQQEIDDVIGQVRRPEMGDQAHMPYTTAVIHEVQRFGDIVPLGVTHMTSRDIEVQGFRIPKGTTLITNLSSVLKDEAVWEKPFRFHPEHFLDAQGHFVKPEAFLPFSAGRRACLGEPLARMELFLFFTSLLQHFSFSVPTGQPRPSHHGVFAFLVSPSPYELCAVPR
Progesterone receptor (Homo sapiens), sequence (P06401 whole entry, looked up): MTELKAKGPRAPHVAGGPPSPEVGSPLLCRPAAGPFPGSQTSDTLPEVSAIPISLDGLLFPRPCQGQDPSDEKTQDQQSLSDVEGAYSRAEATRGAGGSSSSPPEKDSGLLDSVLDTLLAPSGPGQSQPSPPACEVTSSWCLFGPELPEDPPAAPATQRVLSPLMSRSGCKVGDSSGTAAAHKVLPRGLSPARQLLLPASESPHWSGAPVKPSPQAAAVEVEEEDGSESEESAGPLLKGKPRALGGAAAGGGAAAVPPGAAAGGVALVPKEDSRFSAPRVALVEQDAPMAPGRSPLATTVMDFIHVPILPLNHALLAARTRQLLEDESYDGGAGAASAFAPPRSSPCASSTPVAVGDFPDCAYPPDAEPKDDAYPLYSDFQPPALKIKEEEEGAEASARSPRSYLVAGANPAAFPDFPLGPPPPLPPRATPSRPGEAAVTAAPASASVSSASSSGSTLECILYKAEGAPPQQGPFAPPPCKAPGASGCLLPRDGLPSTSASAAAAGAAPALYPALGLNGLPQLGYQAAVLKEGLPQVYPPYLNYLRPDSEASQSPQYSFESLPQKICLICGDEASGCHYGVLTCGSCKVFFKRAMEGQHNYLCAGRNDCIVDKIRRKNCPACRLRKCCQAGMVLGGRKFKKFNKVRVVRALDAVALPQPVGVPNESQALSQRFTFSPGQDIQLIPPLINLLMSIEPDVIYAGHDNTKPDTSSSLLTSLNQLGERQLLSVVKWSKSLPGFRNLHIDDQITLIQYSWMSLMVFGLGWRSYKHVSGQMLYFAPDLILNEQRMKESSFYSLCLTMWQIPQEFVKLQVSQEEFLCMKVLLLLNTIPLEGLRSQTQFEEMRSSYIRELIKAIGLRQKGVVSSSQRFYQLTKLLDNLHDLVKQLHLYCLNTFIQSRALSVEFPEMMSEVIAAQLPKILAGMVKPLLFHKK
Nuclear receptor subfamily 1 group I member 2 (Homo sapiens), sequence (O75469 whole entry, looked up): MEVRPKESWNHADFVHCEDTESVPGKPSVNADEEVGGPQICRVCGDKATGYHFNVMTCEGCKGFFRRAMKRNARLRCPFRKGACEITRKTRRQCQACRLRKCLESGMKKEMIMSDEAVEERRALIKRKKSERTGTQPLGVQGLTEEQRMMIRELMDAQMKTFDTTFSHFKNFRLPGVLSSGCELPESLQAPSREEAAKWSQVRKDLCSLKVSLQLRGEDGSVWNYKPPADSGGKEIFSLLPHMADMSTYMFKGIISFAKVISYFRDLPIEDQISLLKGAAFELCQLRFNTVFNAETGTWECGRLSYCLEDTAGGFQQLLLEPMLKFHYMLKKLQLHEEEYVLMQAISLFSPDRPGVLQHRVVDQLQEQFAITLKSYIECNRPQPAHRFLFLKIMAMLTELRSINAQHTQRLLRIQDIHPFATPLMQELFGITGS
Cytochrome P450 2C19 (Homo sapiens), sequence (P33261 whole entry, looked up): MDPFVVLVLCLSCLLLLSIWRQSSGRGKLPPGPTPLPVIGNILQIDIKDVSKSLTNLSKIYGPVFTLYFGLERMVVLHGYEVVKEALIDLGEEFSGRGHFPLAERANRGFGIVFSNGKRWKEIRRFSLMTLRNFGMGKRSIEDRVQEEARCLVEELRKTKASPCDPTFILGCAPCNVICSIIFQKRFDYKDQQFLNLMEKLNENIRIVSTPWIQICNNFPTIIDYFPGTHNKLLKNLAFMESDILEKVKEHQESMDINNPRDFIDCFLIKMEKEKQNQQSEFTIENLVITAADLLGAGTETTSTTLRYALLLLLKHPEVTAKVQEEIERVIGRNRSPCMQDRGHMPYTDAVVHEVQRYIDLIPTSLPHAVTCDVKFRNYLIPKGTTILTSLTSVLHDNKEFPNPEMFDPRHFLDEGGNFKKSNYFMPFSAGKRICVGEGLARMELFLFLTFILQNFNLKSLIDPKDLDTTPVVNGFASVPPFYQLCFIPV
Thyrotropin-releasing hormone receptor (Homo sapiens), sequence (P34981 whole entry, looked up): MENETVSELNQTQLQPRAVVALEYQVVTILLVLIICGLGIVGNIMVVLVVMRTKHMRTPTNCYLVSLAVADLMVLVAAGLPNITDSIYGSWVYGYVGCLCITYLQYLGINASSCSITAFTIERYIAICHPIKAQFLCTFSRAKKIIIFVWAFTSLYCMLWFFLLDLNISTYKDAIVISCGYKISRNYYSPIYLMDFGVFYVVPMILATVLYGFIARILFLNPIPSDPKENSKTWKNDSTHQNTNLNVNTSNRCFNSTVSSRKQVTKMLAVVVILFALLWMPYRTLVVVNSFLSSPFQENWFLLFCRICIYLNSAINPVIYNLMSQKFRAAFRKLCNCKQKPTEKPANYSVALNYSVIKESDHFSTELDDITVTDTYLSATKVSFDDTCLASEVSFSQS
Nuclear receptor subfamily 1 group I member 2 (Rattus norvegicus), sequence (Q9R1A7 whole entry, looked up): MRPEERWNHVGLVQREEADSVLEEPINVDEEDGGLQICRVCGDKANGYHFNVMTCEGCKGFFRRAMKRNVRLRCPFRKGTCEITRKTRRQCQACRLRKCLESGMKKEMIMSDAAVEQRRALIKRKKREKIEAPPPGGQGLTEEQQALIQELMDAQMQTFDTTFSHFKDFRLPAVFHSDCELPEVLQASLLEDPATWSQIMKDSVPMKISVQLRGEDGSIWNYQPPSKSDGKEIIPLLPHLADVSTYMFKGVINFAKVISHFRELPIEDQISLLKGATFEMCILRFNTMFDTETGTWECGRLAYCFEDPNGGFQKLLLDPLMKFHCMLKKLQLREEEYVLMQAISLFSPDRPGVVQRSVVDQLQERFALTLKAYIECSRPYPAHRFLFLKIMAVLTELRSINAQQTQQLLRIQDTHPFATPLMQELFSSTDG

For the compound `CC(C)(O)C(=O)c1ccccc1`, the Potency entry in [1], in assay [2], in [3], in assay [4], in [5] and in assay [10] was “inactive” in each case. Also, the Potency result in [11], in assay [13], in [14] and in [15] was “inactive” each time. The compound was classed as inactive in [6], in [7], in assay [8], in assay [9] and in assay [12]. Also, the Potency in assay [16] was 39.9 µM (active).

On to `COc1ccccc1OCC(O)CN1CCN(CC(=O)Nc2c(C)cccc2C)CC1` (stereo not given), for which the Potency entry in assay [1], in assay [2], in assay [3], in [4], in assay [5] and in assay [17] was “inactive” throughout. The Potency result in assay [10], in [13], in [14] and in assay [16] was “inactive” in each case. Further, the compound was called inactive in assay [6], in assay [7], in assay [8], in assay [9] and in [12]. Also, the Potency in assay [15] is 13.8 µM (active).

Turning to `CCOC(=O)c1c(C)n(C)c2ccc(O)cc12`, the Potency entry in assay [1], in assay [2], in assay [3], in assay [4], in assay [5] and in [17] was “inactive” throughout. The Potency result in [10], in assay [13], in [19] and in assay [20] was “inactive” each time. In addition, the compound was classed as inactive in assay [6], in [7], in assay [8], in assay [9] and in [12]. In [18], the max activation was -1.63%. For the same compound, the Potency in assay [16] is 7.76 µM (active).

Turning to `CC(C(=O)O)c1ccc(CC2CCCC2=O)cc1` (stereo not given), the Potency entry in assay [1], in [2], in [3], in assay [4], in [5] and in assay [10] was “inactive” in each case. Further, the Potency entry in assay [11], in [14], in assay [15] and in assay [16] was “inactive” throughout. Moreover, the outcome in [6], in assay [7], in assay [8], in [9] and in [12] was inactive.

Consider `CC/C=C\CC/C=C/CO`, for which the Potency entry in assay [1], in assay [2], in [3], in assay [4], in [5] and in assay [17] was “inactive” each time. In addition, the Potency entry in [10], in [11], in [13], in assay [14], in [15] and in [16] was “inactive” in each case. Further, the outcome in [6], in assay [7] and in [9] was inactive.

In the case of `O=C(O)CNC(=O)c1ccc([N+](=O)[O-])cc1`, the Potency entry in assay [1], in assay [2], in [3], in assay [4], in [5] and in assay [17] was “inactive” in each case. The Potency entry in assay [10], in assay [13], in assay [14], in assay [15] and in [16] was “inactive” throughout. Also, the call in assay [6], in assay [7], in [9] and in assay [12] was inactive.

`CCOC(=O)c1ccc(C)cc1`: the Potency result in [1], in [2], in assay [3], in assay [4], in [5] and in assay [10] was “inactive” each time. In addition, the Potency entry in assay [11], in [13], in [14], in [15] and in [16] was “inactive” in each case. The result in [6], in [7], in [8], in assay [9] and in [12] was inactive.

`Nc1cc(=O)[nH]c(N)n1`: the Potency entry in [1], in assay [2], in assay [3], in assay [4], in assay [5] and in [17] was “inactive” each time. Also, the Potency result in [10], in assay [11], in [14], in [15] and in [16] was “inactive” each time. The result in assay [6], in assay [7], in [9] and in [12] was inactive.

Source of the values: PubChem BioAssay (Tox21).
